This is a sample that favours compounds with a hit; in the whole collection about 7.3% have one here.
NPC1 promoter act = qHTS Assay for NPC1 Promoter Activators; Potency, µM (top dose mostly 9.22 µM), for the others: top-dose activation, most hits filed as activators; Huh7 NPC1 promoter luciferase reporter, 24 h; 320,000 tested, 2.4% active; AID 485313, 2010; further: % of control where 0% means no effect; nearly all actives have a fitted effect of over 60% in size
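Stable NPC1-promoter luciferase Huh7 line; cpd (DMSO) 24 h, 37 °C, 5% CO2; Amplite luciferase reagent 10 min RT; luminescence readout. qHTS format.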
SMN2 splice enh = qHTS Assay for Enhancers of SMN2 Splice Variant Expression; Potency, µM (titrated, usually from 46.1 µM), for the others: top-dose activity change, positive = activation, most hits filed as activators; HEK293 SMN2-luciferase splicing reporter, luminescence, 30-36 h; 210,000 tested, 2.8% active; further: % of control where 0% means no effect; nearly all actives have a fitted effect of over 55% in size
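qHTS luciferase splicing reporter: luminescence rises when SMN2 exon 7 is included in transfected HEK293 cells. Compound exposure lasted 30-36 h at 37C, with 4.5 mM final sodium butyrate as control, followed by a ONE-Glo read.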
ELG1 genotoxic = qHTS screen for small molecules that induce genotoxicity in human embryonic kidney (HEK293T) cells expressing luciferase-tagged ELG1. HEK293T ELG1-luciferase reporter, luminescence, 16 h. Potency, µM (series often up to 46 µM), for inactives: top-dose activity change, positive = activation, most hits filed as activators. 330,000 tested, 1.3% active; further: % of control where 0% means no effect; nearly all actives have a fitted effect of over 60% in size
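Screening used a luciferase reporter fused to human ELG1 in HEK293T cells. Luminescence was read on a CCD plate imager after 16 hr exposure and 30 min ONE-Glo incubation.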
Luc counter = Counterscreen for Luciferase (Kinase-Glo TM) Inhibition; Luciferin 4-monooxygenase (Photuris pensylvanica), Q27757; Kinase-Glo luciferase, ATP luminescence, 8 min; Potency, µM (highest dose often 38.3 µM), for the others: at the highest dose activity change, negative = inhibition, hits mostly inhibitors; 200,000 tested, 0.28% active; AID 1379, 2008; further: on the % scale 0 is the no-effect control and ±100 the full control effect; nearly all actives have a fitted effect of over 60% in size
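Compounds were added to a substrate mix at pH 7.2 (50 mM imidazole, 10 uM ATP, within the enzyme's linear range), followed by Kinase-Glo detection reagent; luminescence was measured after 8 minutes at ambient temperature.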
FLuc counter = qHTS profiling assay for firefly luciferase inhibitor/activator using purifed enzyme and Km concentrations of substrates (counterscreen for miR-21 project); Luciferin 4-monooxygenase (Photinus pyralis), P08659; purified FLuc, Km substrates, luminescence inhibition; Potency, µM (highest dose often 57.5 µM), for inactives: at the top dose activity change, negative = inhibition, actives largely listed as inhibitors; 360,000 tested, 6.9% active; AID 588342, 2011;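 further: plate controls were vehicle for no effect and reference inhibitor for full effect; nearly all actives have a fitted effect of over 55% in size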
Target sequence (P08659 whole entry, looked up): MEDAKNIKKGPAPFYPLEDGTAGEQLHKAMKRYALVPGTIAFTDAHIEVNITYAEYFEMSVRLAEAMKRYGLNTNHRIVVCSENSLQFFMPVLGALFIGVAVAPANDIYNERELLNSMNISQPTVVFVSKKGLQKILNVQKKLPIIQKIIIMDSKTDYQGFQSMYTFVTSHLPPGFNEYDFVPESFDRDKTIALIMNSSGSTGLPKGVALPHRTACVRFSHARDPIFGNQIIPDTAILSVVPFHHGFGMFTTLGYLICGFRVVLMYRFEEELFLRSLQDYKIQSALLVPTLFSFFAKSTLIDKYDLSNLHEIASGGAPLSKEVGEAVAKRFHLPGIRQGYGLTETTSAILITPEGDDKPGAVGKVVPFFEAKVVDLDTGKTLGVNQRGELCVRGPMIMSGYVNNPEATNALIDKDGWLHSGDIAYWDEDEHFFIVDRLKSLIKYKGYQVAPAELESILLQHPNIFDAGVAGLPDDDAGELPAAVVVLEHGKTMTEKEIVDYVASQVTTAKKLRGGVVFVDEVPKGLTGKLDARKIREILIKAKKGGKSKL
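Biochemical qHTS of compounds, final roughly 60 µM downward over six points, against 10 nM purified firefly luciferase using Km concentrations of substrates (10 uM D-luciferin, 10 uM ATP) in Tris acetate pH 7.5 buffer; luminescence output.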
Rab9 prom act = qHTS Assay for Rab9 Promoter Activators; 320,000 tested, 2.8% active; Potency, µM (top dose mostly 9.22 µM), for inactives: at the top dose activation, negative = inhibition, usual class: activators; Huh7 Rab9 promoter-luciferase reporter, luminescence, 24 h; AID 485297, 2010; further: % of control where 0% means no effect; nearly all actives have a fitted effect of over 60% in size
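Steps: seed 1500 Huh7 Rab9-luc cells per well, rest 2 h at 37 °C; add compound in DMSO; incubate 24 h; add luciferase reagent, 10 min ambient; read luminescence.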
The depositor's hits bear a star; ? = inconclusive; . = no result given; [ ] = dose if it differs, or a comment. The call rests on the fitted dose curve; in most records, active means well fitted curve in the direction sought with a large enough effect; inconclusive means small, poorly fitted or top-dose-only effect, or another doubt; inactive means no such curve, though single readings can be large; an effect the other way counts as inactive or inconclusive. Potency means the concentration at half of the fitted maximal effect.

SMILES	NPC1 promoter act	SMN2 splice enh	ELG1 genotoxic	Luc counter	FLuc counter	Rab9 prom act
CC(=O)Nc1ncc(Cc2cccc(Cl)c2Cl)s1	-8.1%	-6.3%	4.4%	3.3%	-0.3%	0.6%
O=C(O)CCc1nc(-c2ccc(Cl)cc2)no1	-1.9%	7.4%	1.1%	0.3%	-6.8%	0.7%
O=C(Nc1ncc(Cc2cccc(Cl)c2)s1)C1CCCO1 (stereo not drawn)	?	23.2%	14.5%	0.2%	19µM*	?
Cc1ccc(/C=N/NC(=O)c2cccc(S(=O)(=O)Nc3ccccc3Cl)c2)s1	-3.2%	.	-1.6%	.	?	0.4%
CN(C)c1ccc(/C=C(\NC(=O)c2ccccc2)C(=O)NCc2cccnc2)cc1	0.5%	.	-1.5%	.	10.7µM*	-2.6%
CC(/C=N/NC(=O)c1c(Br)cnn1C)=C\c1ccccc1	23.0%	13.6%	7.8%	1.5%	16.9µM*	16.8%
O=C(COC(=O)c1cccnc1)Nc1cccc(Cl)c1	-9.8%	-5.2%	-0.7%	-1.0%	-1.1%	-5.6%
COc1ccc(/C=C/C(=O)OCC(=O)Nc2ccc(Cl)c(S(=O)(=O)N(C)C)c2)cc1OC	-5.1%	-1.1%	8.5%	1.9%	23.9µM*	-1.8%
CCC(C)Cn1c(/C=C/c2ccccc2)nc2ccccc21 (stereo not drawn)	.	22.7%	.	.	6.75µM*	.
Cc1ccnc(NC(=S)NC(=O)/C=C/c2ccco2)c1	?	?	9.2µM*	0.1%	7.57µM*	?
O=C(/C=C/c1ccc(NC(=O)c2ccccc2-c2ccccc2C(=O)O)cc1)c1ccccc1	7.0%	.	-4.6%	.	19µM*	21.2%
COc1cc(NC(=O)Cn2c(=O)n(Cc3ccccc3OC)c(=O)c3cccnc32)cc(OC)c1	.	-3.5%	.	.	-9.6%	.
O=C(COc1ccc(Cl)cc1)Nc1ccc(NC(=O)c2ccco2)cc1	16.1%	.	?	.	1.0%	12.7%
CC(/C=N/NC(=O)c1nnn(-c2nonc2N)c1C)=C\c1ccccc1	27.9%	.	?	.	?	26.0%
Cc1cccc2sc(NC(=O)CCNS(=O)(=O)c3cccs3)nc12	-10.1%	0.9%	-7.9%	-2.5%	-0.6%	5.1%
O=C(O)c1ccccc1Nc1ccccc1	8.5%[46.1 µM]	-7.6%	1.4%	-1.4%	-11.8%	14.0%[46.1 µM]
O=C(Cn1c(=O)sc2ccccc21)Nc1ccccc1C(=O)O	0.0%	8.5%	16.2%	3.0%	?	6.9%
Cc1nc(N2CCOCC2)sc1C=O	-3.6%	.	2.1%	-2.8%	0.4%	-7.6%
CCC(C)c1ccc(NC(=O)c2ccco2)cc1 (stereo not drawn)	0.141µM*	.	0.58µM*	.	0.426µM*	0.316µM*
CC(Oc1ccc(Cl)cc1Cl)c1nc(-c2ccccn2)no1 (stereo not drawn)	?	28.4%	?	1.1%	15.1µM*	?
COc1cc(C2NC(=S)NC(C)=C2C(=O)Nc2ccc(C)cc2)ccc1O (stereo not drawn)	?	.	17.3%	2.5%	?	2.24µM*
CCOC(=O)C1CCN(C(=S)Nc2ccccc2)CC1	-4.2%	.	1.9%	-2.0%	-1.6%	0.1%
O=C(NCc1nc2ccccc2[nH]1)c1cccc(Cl)c1	.	-6.6%	.	.	-3.2%	.
Cc1cc(C)n2c(Nc3ccc(Cl)cc3)c(-c3ccsc3)nc2n1	.	7.4%	.	.	-10.6%	.
Cc1cc(N/N=C/c2ccc(O)cc2O)nc(-c2ccccc2O)n1	5.4%	-26.0%	-5.2%	-2.3%	2.69µM*	0.4%
SMILES	NPC1 promoter act	SMN2 splice enh	ELG1 genotoxic	Luc counter	FLuc counter	Rab9 prom act
COc1cccc(C(C)N(C)Cc2nc(COc3ccccc3)no2)c1 (stereo not drawn)	-5.6%	.	-2.9%	.	-0.3%	0.9%
Cc1ccccc1OCC(=O)Nc1ccc(N2CCN(C)CC2)c(Cl)c1	?	.	?	.	12µM*	28.7%
CCN(CC)S(=O)(=O)c1ccc2nc(NC(=O)c3cccs3)sc2c1	23.2%	?	?	1.9%	15.1µM*	?
CC1=NN(Cc2ccccc2)C(=O)/C1=C\c1ccc(N(C)C)cc1	0.9%	7.1%	6.6%	-8.1%	10.7µM*	-1.5%
Cc1ccc(N=C2NC(=O)/C(=C/c3cccn3C)S2)c(C)c1	0.4%	.	-8.5%	.	-0.3%	-0.5%
Cc1cc(Cl)ccc1N=c1ssnc1Cl	0.3%	-23.2%	-22.8%	0.1%	?	-0.7%
CC(C)(C)c1ccc(C(=O)Nc2cccc(S(=O)(=O)NC3=NCCC3)c2)cc1	2.51µM*	.	2.7%	.	0.135µM*	?
CC(C)[C@H](NC(=O)Nc1ccc(Oc2ccccc2)cc1)C(=O)O	2.4%	-3.4%	1.8%	-3.9%	23.9µM*	-2.9%
Cc1ccc(N=c2ssnc2Cl)cc1	1.0%	-10.6%	-7.2%	-0.8%	21.3µM*	6.8%
Cc1c(C(=O)Nc2ccc3c(c2)CCC3)cccc1[N+](=O)[O-]	?	.	?	-3.9%	13.5µM*	?
O=C(O)c1ccc(N=c2oc3cc(O)ccc3cc2C(=O)NCc2ccccc2)cc1	-0.2%	-10.5%	5.3%	1.9%	?	-4.3%
COCCNC(=O)C(=O)Nc1ccc(Br)cc1	?	11.2µM*	?	-8.5%	?	?
CC(C)c1ccc(/C=C2\SC(N3CCCC3)=NC2=O)cc1	1.3%	-20.5%	6.0%	-2.9%	?	-1.4%
O=c1c2ccccc2nnn1COc1ccc(F)cc1Cl	?	?	?	-4.7%	?	2.51µM*
Cc1ccc(C(=O)OCC(=O)c2ccc(CC(=O)N3CCOCC3)s2)cc1C	1.6%	.	1.2%	.	23.9µM*	-4.3%
Cc1cccc(NC(=O)c2ccc(CN3CCN(Cc4ccccc4)CC3)cc2)c1	-22.5%	.	-2.9%	0.9%	?	-30.2%
Cc1cc(NC(=O)CSc2[nH]c(=O)cc(C(F)(F)F)c2C#N)no1	1.0%	.	-1.3%	.	-1.8%	-0.2%
COc1ccc(-c2nc3ccccc3s2)cc1NC(C)=O	2.51µM*	11.2µM*	16.4µM*	-1.6%	6.75µM*	2.24µM*
Cc1cc(C)nc(N/N=C/c2ccccc2Cl)n1	22.4%	.	14.5%	.	?	?
Cc1ccc(C)c(N2CCN(c3ccc([N+](=O)[O-])cn3)CC2)c1	-4.5%	.	-5.4%	.	0.6%	-2.4%
c1ccc(-c2noc(C34CC5CC(CC(C5)C3)C4)n2)nc1	?	12.6µM*	14.6µM*	1.0%	10.7µM*	?
O=C(NC(=S)Nc1ccccn1)c1ccco1	2.24µM*	10µM*	?	-17.0%	21.3µM*	2µM*
CCOC(=O)N1CCN(Cc2nc3c(c(=O)n(C)c(=O)n3C)n2Cc2ccccc2C)CC1	1.4%	1.2%	3.0%	-0.7%	0.3%	11.6%
